# Laboratory results taken from ChEMBL document CHEMBL1961873, “Compounds: GSK PKIS; Assays: Nanosyn kinase panel” (2012).
# “And” between values parts separate entries of the source, which are not always exact repeats. Identical values can stand only once.
# Experiments:
# [1] = molecular target: Death-associated protein kinase 1 (Homo sapiens) (UniProt P53355); details: at 1 µM;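 also: each value is a mean inhibition figure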
# [2] = molecular target: T1, Serine/threonine-protein kinase DCLK2 (Homo sapiens) (UniProt Q8N568); details: at 0.1 µM
# T1 sequence (whole entry): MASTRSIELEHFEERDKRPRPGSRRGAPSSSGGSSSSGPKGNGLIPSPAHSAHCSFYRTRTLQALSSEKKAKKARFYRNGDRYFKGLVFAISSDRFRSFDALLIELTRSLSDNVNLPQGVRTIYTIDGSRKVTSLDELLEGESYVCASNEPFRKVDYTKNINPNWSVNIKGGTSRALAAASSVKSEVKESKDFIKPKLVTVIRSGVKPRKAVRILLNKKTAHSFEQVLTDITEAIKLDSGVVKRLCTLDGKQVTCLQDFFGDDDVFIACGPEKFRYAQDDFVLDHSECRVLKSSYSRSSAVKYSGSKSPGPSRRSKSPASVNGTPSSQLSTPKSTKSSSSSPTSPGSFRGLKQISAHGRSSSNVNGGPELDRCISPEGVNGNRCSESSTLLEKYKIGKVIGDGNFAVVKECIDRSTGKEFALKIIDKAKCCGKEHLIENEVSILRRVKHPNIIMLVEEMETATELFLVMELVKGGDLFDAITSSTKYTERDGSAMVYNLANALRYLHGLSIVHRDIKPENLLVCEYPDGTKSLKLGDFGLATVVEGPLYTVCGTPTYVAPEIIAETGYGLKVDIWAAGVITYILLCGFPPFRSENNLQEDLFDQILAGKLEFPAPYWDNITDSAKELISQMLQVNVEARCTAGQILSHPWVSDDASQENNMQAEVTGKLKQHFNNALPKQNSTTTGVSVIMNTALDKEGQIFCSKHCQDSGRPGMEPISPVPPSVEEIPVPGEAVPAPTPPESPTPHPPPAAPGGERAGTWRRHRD
# [3] = molecular target: T1, Serine/threonine-protein kinase DCLK2 (Homo sapiens); details: at 1 µM
# [4] = molecular target: MAP kinase-activated protein kinase 2 (Homo sapiens) (UniProt P49137); details: at 0.1 µM
# MAP kinase-activated protein kinase 2 (Homo sapiens), sequence (P49137 whole entry, looked up): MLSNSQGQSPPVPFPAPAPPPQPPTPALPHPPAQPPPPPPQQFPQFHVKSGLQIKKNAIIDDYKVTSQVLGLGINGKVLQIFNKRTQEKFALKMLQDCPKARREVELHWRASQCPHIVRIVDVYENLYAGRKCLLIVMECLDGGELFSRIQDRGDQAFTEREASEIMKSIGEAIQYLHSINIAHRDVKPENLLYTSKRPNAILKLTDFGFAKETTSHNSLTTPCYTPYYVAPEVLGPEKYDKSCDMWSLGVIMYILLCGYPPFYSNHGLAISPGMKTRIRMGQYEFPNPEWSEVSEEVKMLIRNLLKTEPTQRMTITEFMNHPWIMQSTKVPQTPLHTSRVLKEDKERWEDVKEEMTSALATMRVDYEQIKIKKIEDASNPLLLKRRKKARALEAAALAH
# [5] = molecular target: MAP kinase-activated protein kinase 2 (Homo sapiens) (UniProt P49137); details: at 1 µM
# [6] = molecular target: MAP kinase-activated protein kinase 3 (Homo sapiens) (UniProt Q16644); details: at 0.1 µM
# MAP kinase-activated protein kinase 3 (Homo sapiens), sequence (Q16644 whole entry, looked up): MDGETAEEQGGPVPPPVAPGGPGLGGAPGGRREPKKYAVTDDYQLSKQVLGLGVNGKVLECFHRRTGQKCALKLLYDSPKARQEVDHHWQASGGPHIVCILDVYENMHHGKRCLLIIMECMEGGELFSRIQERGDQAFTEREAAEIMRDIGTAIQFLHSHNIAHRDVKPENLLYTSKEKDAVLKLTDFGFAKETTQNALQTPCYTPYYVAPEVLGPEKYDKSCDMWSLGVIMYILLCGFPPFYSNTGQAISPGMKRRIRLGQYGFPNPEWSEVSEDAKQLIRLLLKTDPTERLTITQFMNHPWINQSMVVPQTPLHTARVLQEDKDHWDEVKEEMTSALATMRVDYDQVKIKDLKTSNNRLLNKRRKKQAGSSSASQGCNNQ
# [7] = molecular target: MAP kinase-activated protein kinase 3 (Homo sapiens) (UniProt Q16644); details: at 1 µM
# [8] = molecular target: Serine/threonine-protein kinase MARK1 (Homo sapiens) (UniProt Q9P0L2); details: at 0.1 µM
# Serine/threonine-protein kinase MARK1 (Homo sapiens), sequence (Q9P0L2 whole entry, looked up): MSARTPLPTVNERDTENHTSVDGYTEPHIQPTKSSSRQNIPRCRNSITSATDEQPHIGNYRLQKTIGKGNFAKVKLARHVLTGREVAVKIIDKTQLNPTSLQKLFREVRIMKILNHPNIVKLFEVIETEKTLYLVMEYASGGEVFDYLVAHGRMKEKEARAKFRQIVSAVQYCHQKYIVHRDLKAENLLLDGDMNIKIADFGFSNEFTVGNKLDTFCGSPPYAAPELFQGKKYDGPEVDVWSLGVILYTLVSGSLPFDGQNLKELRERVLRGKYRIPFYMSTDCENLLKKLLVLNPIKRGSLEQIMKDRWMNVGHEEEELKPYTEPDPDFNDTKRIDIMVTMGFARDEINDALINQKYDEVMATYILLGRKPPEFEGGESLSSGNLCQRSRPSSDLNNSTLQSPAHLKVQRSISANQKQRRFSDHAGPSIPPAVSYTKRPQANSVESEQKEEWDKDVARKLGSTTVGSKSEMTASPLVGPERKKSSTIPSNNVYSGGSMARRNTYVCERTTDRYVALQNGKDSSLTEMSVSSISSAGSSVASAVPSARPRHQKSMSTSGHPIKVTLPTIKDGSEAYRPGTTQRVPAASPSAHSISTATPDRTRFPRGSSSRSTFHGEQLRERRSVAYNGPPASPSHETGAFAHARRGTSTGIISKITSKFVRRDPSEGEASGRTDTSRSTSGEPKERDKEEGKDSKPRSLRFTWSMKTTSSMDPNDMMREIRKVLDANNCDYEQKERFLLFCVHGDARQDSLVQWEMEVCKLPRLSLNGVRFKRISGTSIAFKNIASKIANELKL
# [9] = molecular target: Serine/threonine-protein kinase MARK1 (Homo sapiens) (UniProt Q9P0L2); details: at 1 µM
# [10] = molecular target: MAP/microtubule affinity-regulating kinase 3 (Homo sapiens) (UniProt P27448); details: at 0.1 µM;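 also: mean percent inhibition of MARK3 kinase activity, measured within the GSK PKIS screening panel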
# MAP/microtubule affinity-regulating kinase 3 (Homo sapiens), sequence (P27448 whole entry, looked up): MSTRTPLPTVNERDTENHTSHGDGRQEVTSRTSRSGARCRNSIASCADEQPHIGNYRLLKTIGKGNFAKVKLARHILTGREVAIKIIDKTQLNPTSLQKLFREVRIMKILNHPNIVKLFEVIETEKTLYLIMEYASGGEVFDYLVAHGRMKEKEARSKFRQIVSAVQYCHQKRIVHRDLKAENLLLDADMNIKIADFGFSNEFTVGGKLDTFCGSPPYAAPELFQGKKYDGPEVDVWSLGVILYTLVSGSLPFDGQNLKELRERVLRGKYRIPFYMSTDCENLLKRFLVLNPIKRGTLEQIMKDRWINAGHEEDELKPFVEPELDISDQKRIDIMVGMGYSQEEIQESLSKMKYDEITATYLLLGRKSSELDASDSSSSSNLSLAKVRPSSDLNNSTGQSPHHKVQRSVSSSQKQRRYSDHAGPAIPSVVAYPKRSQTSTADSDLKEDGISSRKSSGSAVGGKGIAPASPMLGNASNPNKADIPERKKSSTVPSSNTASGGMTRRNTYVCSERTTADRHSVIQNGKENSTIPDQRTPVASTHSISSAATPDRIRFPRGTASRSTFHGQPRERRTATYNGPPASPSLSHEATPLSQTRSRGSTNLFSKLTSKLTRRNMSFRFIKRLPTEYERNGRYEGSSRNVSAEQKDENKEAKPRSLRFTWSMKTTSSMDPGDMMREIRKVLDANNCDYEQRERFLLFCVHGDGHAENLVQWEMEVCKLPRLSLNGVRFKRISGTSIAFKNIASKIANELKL
# Death-associated protein kinase 1 (Homo sapiens), sequence (P53355 whole entry, looked up): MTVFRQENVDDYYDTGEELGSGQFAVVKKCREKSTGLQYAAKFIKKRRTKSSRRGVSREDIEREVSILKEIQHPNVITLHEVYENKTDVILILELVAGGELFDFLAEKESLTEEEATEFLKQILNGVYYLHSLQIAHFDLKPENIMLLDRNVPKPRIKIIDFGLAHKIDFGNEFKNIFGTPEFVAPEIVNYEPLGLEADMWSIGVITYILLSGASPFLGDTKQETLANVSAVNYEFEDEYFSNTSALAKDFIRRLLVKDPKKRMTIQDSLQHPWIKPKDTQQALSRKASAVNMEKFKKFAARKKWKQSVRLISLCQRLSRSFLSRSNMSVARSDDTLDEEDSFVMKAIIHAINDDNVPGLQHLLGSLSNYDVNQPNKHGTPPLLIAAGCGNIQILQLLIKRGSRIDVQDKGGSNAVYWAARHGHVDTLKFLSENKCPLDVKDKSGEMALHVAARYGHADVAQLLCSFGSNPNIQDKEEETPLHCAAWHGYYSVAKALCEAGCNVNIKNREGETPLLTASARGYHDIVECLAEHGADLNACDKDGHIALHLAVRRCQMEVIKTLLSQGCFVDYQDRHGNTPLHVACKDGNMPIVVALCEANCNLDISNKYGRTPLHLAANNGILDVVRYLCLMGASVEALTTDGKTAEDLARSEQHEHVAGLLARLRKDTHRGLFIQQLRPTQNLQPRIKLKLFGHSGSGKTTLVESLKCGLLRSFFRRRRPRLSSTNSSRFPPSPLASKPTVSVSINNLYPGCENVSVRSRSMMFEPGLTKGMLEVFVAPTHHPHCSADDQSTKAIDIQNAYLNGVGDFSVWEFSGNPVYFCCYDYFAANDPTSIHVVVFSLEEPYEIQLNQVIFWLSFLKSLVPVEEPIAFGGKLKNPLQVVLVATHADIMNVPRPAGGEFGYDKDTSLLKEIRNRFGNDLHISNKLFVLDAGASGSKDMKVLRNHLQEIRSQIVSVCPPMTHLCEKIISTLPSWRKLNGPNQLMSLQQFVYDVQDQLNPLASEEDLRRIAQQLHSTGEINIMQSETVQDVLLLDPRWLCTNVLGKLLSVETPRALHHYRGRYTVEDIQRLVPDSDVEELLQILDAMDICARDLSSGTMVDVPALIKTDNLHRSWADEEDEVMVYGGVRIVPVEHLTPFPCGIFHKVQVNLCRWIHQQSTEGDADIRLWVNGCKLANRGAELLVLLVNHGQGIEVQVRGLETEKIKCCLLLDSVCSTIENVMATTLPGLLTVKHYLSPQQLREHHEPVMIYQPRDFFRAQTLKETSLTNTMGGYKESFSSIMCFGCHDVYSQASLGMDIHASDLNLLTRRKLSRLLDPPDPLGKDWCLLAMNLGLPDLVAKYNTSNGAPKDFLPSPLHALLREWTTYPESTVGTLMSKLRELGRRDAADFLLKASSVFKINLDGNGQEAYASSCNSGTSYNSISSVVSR
SMILES,inhibition [1],inhibition [2],inhibition [3],inhibition [4],inhibition [5],inhibition [6],inhibition [7],inhibition [8],inhibition [9],inhibition [10]
CC1(C)CC(n2cnc(-c3ccc(F)cc3)c2-c2ccnc(N)n2)CC(C)(C)N1,-7.03%,2.01%,-7.74%,-2.49%,-2.73%,21.4%,26.4%,1.88%,0.57%,1.34%
COc1c(C(N)=O)cc(-c2ccc(Cl)cc2)cc1-c1ccc(S(N)(=O)=O)cc1,0.56%,-5.08%,2.52%,2.42%,3.46%,5.57%,8.63%,0.41%,1.61%,-0.24%
Cc1nnc(-c2cccc(-c3ccc(C(=O)NCC4CC4)cc3)c2)o1,6.03%,1.25%,4.29%,2.92%,2.7%,5.72%,6.73%,4.06%,6.5%,4.12%
FC(F)(F)CNc1nccc(-c2cnn3ncccc23)n1,2.17%,-0.54%,3.19%,1%,-0.08%,3.47%,3.54%,1.58%,4.46%,0.46%
CNC(=O)c1sc(-n2cnc3cc(OC)c(OC)cc32)cc1OCc1ccccc1C(F)(F)F,3%,0.25%,2.29%,1.17%,1.2%,3.3%,2.78%,2.03%,4.3%,0.78%
COC(=O)Nc1nc2ccc(Oc3ccc(NC(=O)Nc4cc(C(F)(F)F)ccc4F)cc3)cc2s1,-1.22%,-1.5%,-7.94%,0.26%,-0.42%,7.74%,20.3%,0.76%,0.29%,0.41%
CC(C)c1ccc(-c2cc(-c3c[nH]nc3-c3ccccn3)ccn2)cc1,-0.6%,0.39%,-0.35%,0.58%,-0.11%,0.63%,6.51%,1.23%,1.49%,-3.53%
COC(=O)Nc1nc2cc(Oc3ccc(NC(=O)Nc4ccccc4)cc3)ccc2[nH]1,3.19%,-1.72%,5.13%,1.49%,1.44%,1.74%,2.32%,2.28%,4.31%,1.57%
COc1cc(Nc2ncc(-c3ccccc3)o2)cc(OC)c1,-0.73%,1.65%,1.7%,2.4%,1.2%,3.76%,3.61%,1.26%,4.72%,3.35%
Nc1ncnc2occ(-c3ccc(NC(=O)Nc4cc(C(F)(F)F)ccc4F)cc3)c12,4.75% and 1.06%,3.65% and -1.65%,-4.63%,1.16% and -1.74%,1.1% and -1.65%,3.46% and -1.38%,13.9% and 7.55%,1.91% and -0.63%,3.01% and -0.26%,1.57% and -1.4%
CN(c1ccc(NC(=O)NCCN2CCOCC2)cc1)c1ccnc(Nc2ccc(CS(C)(=O)=O)cc2)n1,4.97%,0.85%,0.61%,1.97%,2.7%,2.92%,3.83%,2.9%,7.21%,2.81%
COc1ccc2ncn(-c3cc(O[C@H](C)c4ccccc4C(F)(F)F)c(C(N)=O)s3)c2c1,-2.31%,-0.78%,-1.64%,-0.39%,-0.49%,-0.9%,-0.93%,0.76%,5.8%,-0.92%
COc1ccccc1-c1cc(/C=C2\C(=O)Nc3ncc(Br)cc32)cc(Br)c1O,4.6%,0.85%,1.21%,1.81%,1.69%,5.31%,6.33%,3.43%,7.22%,3.34%
Cn1c(-c2nonc2N)nc2cnccc21,2.42%,0%,5.3%,1.66%,1.06%,3.29%,2.75%,3.2%,7.22%,0.25%
CNC(=O)c1cncc(/C=C/c2ccccc2C)c1,7.67%,0.83%,0.28%,1.99%,2.51%,3.43%,3.22%,2.55%,7.06%,3.94%
NS(=O)(=O)c1ccc(N/N=C2\C(=O)Nc3ccc(C(=O)NCc4ccncc4)cc32)cc1,4.92%,3.49%,0.04%,2.73%,3.71%,4.05%,2.16%,7.5%,40.7%,4.2%

SMILES,inhibition [1],inhibition [2],inhibition [3],inhibition [4],inhibition [5],inhibition [6],inhibition [7],inhibition [8],inhibition [9],inhibition [10]
COc1ccc(Nc2ncc(-c3ccccc3)o2)cc1OC,1.47%,0.15%,5.3%,-0.12%,-0.35%,0.05%,0.81%,2.68%,20.4%,4.59%
Cc1ccc(-c2cc3c(NC(=O)C4CC4)ncnc3o2)cc1,4.66%,1.46%,0.28%,1.78%,1.3%,2.67%,2.29%,5.62%,5.21%,3.78%
CC1=C(C(=O)Nc2ccc3[nH]nc(C)c3c2)C(c2ccc(C(F)(F)F)cc2)CC(=O)N1 (stereo not given),4.3%,1.35%,0.55%,1.67%,0.92%,0.91%,3.08%,1.38%,3.89%,-1.82%
O=C(O[C@H]1CN[C@H](C#Cc2cc3ncnc(Nc4ccc5c(ccn5Cc5cc(F)ccc5F)c4)c3s2)C1)N1CCOCC1,-3.4%,1.07%,-1.18%,-0.3%,-1.2%,-1.09%,-1.03%,4.09%,3.3%,1.37%
CS(=O)(=O)CCNCc1ccc(-c2ccc3ncnc(Nc4ccc(OCc5ccccc5)cc4)c3c2)o1,1.36%,1.31%,1.03%,1.2%,0.72%,3.13%,2.48%,3.03%,2.05%,0.62%
CN1CCN(Cc2ccc(-c3cc4ncnc(Nc5ccc(OCc6cccc(F)c6)c(Cl)c5)c4s3)o2)CC1,8.26% and 8.39%,-1.96% and 1.28%,-0.55% and 0.13%,3.34% and 2.08%,3.32% and 2.11%,10.6% and 4.26%,13% and 4.01%,2.62% and 3.44%,6.17% and 6%,1.67% and 1.64%
Cc1cc(O)cc(C)c1/C=C/c1cncc(C(N)=O)c1,1.91%,1.42%,3.35%,1.06%,0.98%,1.57%,1.76%,2.85%,3.03%,3.52%
CS(=O)(=O)CCNCc1ccc(-c2ccc3ncnc(Nc4ccc(OCc5cccc(C(F)(F)F)c5)cc4)c3c2)o1,5.63%,0.29%,1.78%,3.06%,3.74%,5.88%,8.3%,0.99%,3.78%,0.32%
CCCNc1cccc(-n2ncc3c(N/N=C/c4ccncc4)ncnc32)c1,-8.41%,6.83%,2.98%,-2.72%,-2.37%,-5.26%,-4.82%,2.01%,10.3%,3.4%
NS(=O)(=O)c1cccc(N/C=C2\C(=O)Nc3ccccc32)c1,12.5%,0.84%,2.32%,4.22%,4.45%,11.3%,12.1%,6.31%,24.4%,5.23%
COc1cc2c(cc1Nc1nc(Nc3cccc(F)c3C(N)=O)c3cc[nH]c3n1)N(C(=O)CN1CCN(C(C)C)CC1)CC2,5.15%,4.68%,1.43%,1.04%,2.85%,3.25%,5.17%,1.44%,3.35%,3.73%
CCn1c(-c2nonc2N)nc2cncc(C(=O)NCCNC)c21,0.19%,1.52%,1.62%,2.34%,1.53%,3.52%,3.94%,1.84%,14.9%,1.81%
CCN1CCC(C(=O)Nc2n[nH]c3nnc(-c4cccc(F)c4F)cc23)CC1,-1.64%,-0.76%,-0.98%,-0.95%,-0.88%,-0.17%,-1.03%,0.92%,2.69%,-0.37%
c1ccc(-c2n[nH]cc2-c2ccnc(-c3ccc(OCCn4ccnc4)cc3)c2)nc1,-8.69%,6.53%,-6.73%,-2.58%,-2.83%,-3.24%,4.97%,1.59%,3.61%,-0.18%
OCCCNc1nccc(-c2c(-c3ccc(F)cc3)nn3cc(C(F)(F)F)ccc23)n1,1.04%,0.89%,2.29%,0.94%,0.71%,30.2%,36.3%,0.69%,3.09%,0.94%
